Values joined by “and” are separate entries in the source; they are usually repeats but may differ in a detail not shown here. Equal entries are not always repeated. Records with an inconclusive call do not appear. Where a structure was tested more than once in an assay, its records may differ in their call. Active and inactive are the calls of the source. Unless noted, calls follow the shape of the dose curve; as a rule, active = well fitted curve in the direction sought with a large enough effect in the repeat runs; inconclusive = weak or mixed curves; inactive = no such curve, though single readings can be large; an effect the other way counts as inactive or inconclusive.

Assay [1] is described as follows: qHTS assay to identify small molecule agonists of the vitamin D receptor (VDR) signaling pathway - cell viability counter screen (AID 743224). Also: nearly all actives have a fitted effect of over 50% in size. Also: potency is read from the fitted curve at half-maximal effect. The procedure, abridged: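 Cells: VDR-bla, 2,000/well, settled 4 h. Treatment: compounds in DMSO, 16 h, 37C/5% CO2. Readout: CellTiter-Glo luminescence after 30 min RT.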
On the technique in general: qHTS replaces the single test concentration by a dilution series.

Assay [2] in a line: qHTS assay to identify small molecule antagonists of the vitamin D receptor (VDR) signaling pathway - cell viability counter screen (AID 743225). Also: nearly all actives have a fitted effect of over 50% in size. The procedure, abridged: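 HEK293T VDR-bla; cpd + 1a,25-(OH)2D3 3 nM final, 16 h 37C/5% CO2; B/G FRET substrate 2 h RT; then CellTiter-Glo 30 min RT, luminescence.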
A short description of assay [3]: qHTS assay to identify small molecule agonists of the NFkB signaling pathway (AID 1159509; active = well fitted curve in the direction sought with a large enough effect in the signal ratio in the repeat runs, not every such curve was filed as active; the % refers to the signal ratio; also: series mostly up to about 61 µM). An outline of the steps: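 Readout: FRET fluorescence, 405 nm excitation, 460/530 nm emission; beta-lactamase expression disrupts FRET. Cells: ME-180 stably carrying NF-kB-driven bla reporter. Compound exposure 5 hr, 37 C, 5% CO2.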
Assay [4] can be described thus: qHTS assay to identify small molecule agonists of the NFkB signaling pathway - cell viability counter screen (AID 1159515; calls by dose curve; also: series mostly up to about 61 µM; nearly all actives have a fitted effect of over 55% in size). An outline of the steps: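 Cells are seeded (2,000 NFkB-bla ME-180 per well), rested overnight, and dosed with DMSO-dissolved compounds for 5 hr at 37 C. Viability is then read by CellTiter-Glo luminescence after 30 min at room temperature.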

Assay [5] is described as follows: qHTS assay to identify small molecule agonists of the endoplasmic reticulum stress response signaling pathway (AID 1159516; active = well fitted activation curve with a large enough effect in the signal ratio in the repeat runs, not every such curve was filed as active; the % refers to the signal ratio). An outline of the steps:
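Cells are seeded at 1,500 per well and incubated overnight. Compounds in DMSO are added for 5 hr at 37 C, then beta-lactamase FRET substrate for 2 hr at room temperature, and fluorescence at 460 and 530 nm is measured.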

Assay [6] is described as follows: qHTS assay to identify small molecule agonists of the endoplasmic reticulum stress response signaling pathway - cell viability counter screen (AID 1159517; calls by dose curve;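 also: HeLa cells carrying an ER stress response element beta-lactamase reporter; series mostly up to about 61 µM; nearly all actives have a fitted effect of over 50% in size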). The procedure, abridged: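 After overnight attachment, ESRE-bla HeLa cells were treated with Tox21 library compounds for 5 hr. CellTiter-Glo luminescence, read 30 min post-addition at room temperature, reported viability.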

Assay [7] can be described thus: qHTS assay to identify small molecule antagonists of the retinoid-related orphan receptor gamma (ROR-gamma) signaling pathway - cell viability counter screen (AID 1159520). Also: nearly all actives have a fitted effect of over 50% in size. An outline of the steps:
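Cytotoxicity was read from cellular ATP (CellTiter-Glo luminescence) after 16 hr at 37 C with 1 uM doxycycline induction. The inducer was added 2 hr after compound transfer to Tet-on ROR gamma CHO cells.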

Assay [8] can be described thus: qHTS assay to identify small molecule agonists of the AP-1 signaling pathway - cell viability counter screen (AID 1159525; calls by dose curve; also: nearly all actives have a fitted effect of over 55% in size). An outline of the steps: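 Intracellular ATP by Cell Titer Glo luminescence (30 min, RT) in the same ME-180 AP-1-bla wells after the 5 h compound exposure at 37 °C. Normalised to tetra n-octyl ammonium bromide and DMSO controls.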
A short description of assay [9]: qHTS assay to identify small molecule agonists of the AP-1 signaling pathway (AID 1159526; calls by dose curve).
Assay [10] can be described thus: qHTS assay to identify small molecule agonists of the RXR signaling pathway - cell viability counter screen (AID 1159529). Also: nearly all actives have a fitted effect of over 50% in size. Also: potency is read from the fitted curve at half-maximal effect. An outline of the steps: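 Steps: seed RXR-alpha-UAS-bla HEK 293T cells in assay medium containing 2% charcoal-stripped FBS; incubate 5 hr; add compounds in DMSO; incubate 16 hr at 37 C; after the bla read, add CellTiter-Glo and read luminescence at 30 min.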

Assay [11] is described as follows: qHTS assay to identify small molecule antagonists of the retinoid acid receptor (RAR) signaling pathway - cell viability counter screen (AID 1159551). Also: nearly all actives have a fitted effect of over 35% in size. An outline of the steps:
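Cells (C3RL4) are plated, incubated overnight, dosed with compound in DMSO, then given retinol at 1 uM final. After 6 h at 37 C, CellTiter-Glo is added and luminescence read following 30 min at room temperature.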

Assay [12] can be described thus: qHTS assay to identify small molecule antagonists of the retinoic acid receptor (RAR) signaling pathway (AID 1159552; also: nearly all actives have a fitted effect of over 50% in size). An outline of the steps: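 Retinol at 1 uM final stimulated RARE-luciferase expression in C3RL4 cells exposed to test compounds for 6 hr at 37 C. Reduced luminescence, read 30 min after detection reagent, indicated pathway antagonism.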
Assay [13] is described as follows: qHTS assay to identify small molecule agonists of the retinoic acid receptor (RAR) signaling pathway (AID 1159553). Also: potency is read from the fitted curve at half-maximal effect. The procedure, abridged:
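Seed C3RL4 reporter cells at 1,000 per well and incubate overnight at 37 C. Add compounds in DMSO, incubate 6 hr. Add luciferase reagent, wait 30 min at room temperature, read luminescence.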

Assay [14] deals with Nuclear receptor ROR-gamma (Homo sapiens) (UniProt P51449). Put plainly: qHTS assay to identify small molecule antagonists of the retinoid-related orphan receptor gamma (ROR-gamma) signaling pathway (AID 1159521). An outline of the steps: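 Cells were plated, rested 4 h at 37 C, exposed to compounds for 2 h, then given 1 uM final doxycycline hyclate to induce RORγ expression. After 16 h, ONE-Glo luminescence from the ROR response element reporter was measured.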

The target of assay [15] is Retinoic acid receptor RXR-alpha (Homo sapiens) (UniProt P19793). Put plainly: qHTS assay to identify small molecule agonists of the RXR signaling pathway (AID 1159527; calls by dose curve; also: nearly all actives have a fitted effect of over 35% in size). An outline of the steps: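 Cells plated at 2,000/well, rested 5 hr at 37 C, pin-dosed with DMSO compound solutions, incubated 16 hr, then loaded with B/G FRET substrate for 2 hr at RT before dual-emission fluorescence reading.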
Sequence of Retinoic acid receptor RXR-alpha (Homo sapiens) (P19793 whole entry, looked up): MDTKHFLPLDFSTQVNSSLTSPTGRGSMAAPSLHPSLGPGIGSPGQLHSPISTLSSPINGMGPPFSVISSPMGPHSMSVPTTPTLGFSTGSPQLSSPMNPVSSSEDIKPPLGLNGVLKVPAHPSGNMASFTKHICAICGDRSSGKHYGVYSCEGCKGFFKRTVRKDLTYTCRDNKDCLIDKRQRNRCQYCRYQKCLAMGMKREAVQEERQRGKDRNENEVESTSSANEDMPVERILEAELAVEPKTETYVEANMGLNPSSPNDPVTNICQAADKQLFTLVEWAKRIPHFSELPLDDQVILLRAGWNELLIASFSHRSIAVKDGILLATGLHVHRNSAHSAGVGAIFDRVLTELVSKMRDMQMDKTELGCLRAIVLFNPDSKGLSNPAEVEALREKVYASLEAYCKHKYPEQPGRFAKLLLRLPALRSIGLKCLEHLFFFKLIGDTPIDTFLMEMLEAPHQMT

`CC1=C(/C=C/C(C)=C/C=C/C(C)=C/CO)C(C)(C)CCC1`: the Potency result in assay [1], in assay [2], in [6], in [7], in assay [8] and in [9] was “inactive” throughout. In addition, the Potency entry in [10], in assay [11] and in [12] was “inactive” throughout. The compound was called inactive in [3], in [4] and in assay [5]. For the same compound, in [13], the Potency is 13.9 µM (active) and 32.3 µM (active).
Turning to `NC(=O)/N=N/C(N)=O`, the Potency result in assay [1], in assay [2], in assay [6], in [7], in assay [14] and in [8] was “inactive” throughout. For the same compound, the Potency entry in assay [9], in assay [15], in [10], in [11], in assay [12] and in assay [13] was “inactive” each time. The result in [3], in [4] and in [5] was inactive.
Consider `O=C(Oc1ccccc1)c1ccc(O)cc1`, for which the Potency result in [1], in [2], in [6], in assay [7], in assay [14] and in assay [9] was “inactive” throughout. Moreover, the Potency entry in assay [15], in assay [10], in assay [11] and in assay [12] was “inactive” each time. Also, the outcome in [3], in [4] and in [5] was inactive. In assay [13], the Potency is 19.4 µM (active) and 30.6 µM (active).
On to `CCCCOCCOCCOC(=O)CCCCC(=O)OCCOCCOCCCC`, for which the Potency result in [1], in assay [2], in [6], in assay [7], in [14] and in assay [8] was “inactive” throughout. Further, the Potency result in [9], in assay [15], in assay [10], in [11], in assay [12] and in assay [13] was “inactive” each time. The call in assay [3], in assay [4] and in assay [5] was inactive.
As to `CC(=O)Nc1ccc(C(=O)O)cc1`, the Potency entry in [1], in assay [2], in assay [6], in assay [7], in assay [14] and in [8] was “inactive” throughout. Also, the Potency result in assay [9], in assay [15], in assay [10], in [11], in [12] and in assay [13] was “inactive” each time. Besides, the result in assay [3], in [4] and in assay [5] was inactive.
As to `CCC(=O)O`, the Potency result in assay [1], in assay [2], in [6], in [7], in [14] and in assay [9] was “inactive” throughout. The Potency result in [15], in assay [10], in assay [11] and in assay [12] was “inactive” throughout. Besides, the call in assay [3], in assay [4] and in [5] was inactive.
Regarding `CNC[C@H](O)[C@@H](O)[C@H](O)[C@H](O)CO`, the Potency result in [1], in assay [2], in assay [6], in assay [7], in assay [14] and in [8] was “inactive” throughout. In addition, the Potency result in [9], in [15], in assay [10], in assay [11], in assay [12] and in assay [13] was “inactive” each time. Further, the compound was called inactive in [3], in assay [4] and in assay [5].
In the case of `CCCCC/C=C\C/C=C\CCCCCCCC(=O)OC`, the Potency result in assay [1] is “inactive and 49 µM (active)”; in [10], “inactive and 34.7 µM (active)”. The Potency result in [2], in assay [6], in [7], in [14], in [8] and in [9] was “inactive” throughout. For the same compound, the Potency entry in assay [15], in assay [11], in assay [12] and in assay [13] was “inactive” each time. For the same compound, the result in assay [3], in assay [4] and in assay [5] was inactive.

These data come from PubChem BioAssay (Tox21).
